# Results reported in article PMC7862700, “An all-to-all approach to the identification of sequence-specific readers for epigenetic DNA modifications on cytosine”.
# What was measured:
# Experiment in all cases: DAPPL (digital affinity profiling via proximity ligation, sequencing); 10 mM Tris-HCl pH 7.5, 50 mM NaCl, 1 mM DTT, 4% glycerol, room temperature, 30 min; GST-TFs on glutathione beads, 16-mer random dsDNA library, 0.1% formaldehyde crosslink after washing; high values mean tight binding
# FEV = molecular target: T1, FEV (Homo sapiens, UniProt Q99581 1-238); conditions: protein: recombinant; tags: N-terminal GST; dsDNA, one strand shown
# T1 sequence: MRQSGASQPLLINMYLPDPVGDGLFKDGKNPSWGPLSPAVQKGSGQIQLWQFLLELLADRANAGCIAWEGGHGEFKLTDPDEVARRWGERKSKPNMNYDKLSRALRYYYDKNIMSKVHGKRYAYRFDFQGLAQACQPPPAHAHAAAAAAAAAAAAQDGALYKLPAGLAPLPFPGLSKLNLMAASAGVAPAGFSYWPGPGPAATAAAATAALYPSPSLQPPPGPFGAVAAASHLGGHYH
# Method in brief: (§1)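 In yeast, human transcription factors were expressed with a GST fusion, then pulled down on glutathione beads and given DNA barcodes. Pooled with a tag-only sample, they were exposed to 200 nmole of a 16-mer random double-stranded DNA library (Tris/NaCl/DTT/glycerol buffer, room temperature, 30 min), washed, crosslinked with 0.1% formaldehyde, proximity-ligated using BsaI/T4 ligase for 1 h at 37 °C, PCR-amplified and read on an Illumina NextSeq500. Each hexamer's frequency of reads for a factor, divided by the matching frequency for the tag-only sample, gives the binding signal.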
# ETV5 = ETV5 (Homo sapiens, UniProt P41161 1-510); conditions: protein: recombinant; tags: N-terminal GST; dsDNA, one strand shown
# Method in brief: as §1
# HSF1 = HSF1 (Homo sapiens, UniProt Q00613 1-529); conditions: protein: recombinant; tags: N-terminal GST; chain copies: 3; dsDNA, one strand shown
# Method in brief: as §1
# SPIC = molecular target: T2, SPIC (Homo sapiens, UniProt Q8N5J4 1-248); conditions: protein: recombinant; tags: N-terminal GST; dsDNA, one strand shown
# T2 sequence: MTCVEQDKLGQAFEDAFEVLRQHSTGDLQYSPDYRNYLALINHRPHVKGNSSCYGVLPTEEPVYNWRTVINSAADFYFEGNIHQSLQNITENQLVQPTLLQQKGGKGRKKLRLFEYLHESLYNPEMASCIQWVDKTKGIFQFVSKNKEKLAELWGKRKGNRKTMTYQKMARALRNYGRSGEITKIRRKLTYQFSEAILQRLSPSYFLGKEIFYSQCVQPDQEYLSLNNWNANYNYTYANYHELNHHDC
# Method in brief: as §1
# ELF4 = ELF4 (Homo sapiens, UniProt Q99607 1-663); conditions: protein: recombinant; tags: N-terminal GST; dsDNA, one strand shown
# Method in brief: as §1
# ELK4 = molecular target: T3, ELK4 (Homo sapiens, UniProt P28324-2 1-405); conditions: protein: recombinant; tags: N-terminal GST; dsDNA, one strand shown
# T3 sequence: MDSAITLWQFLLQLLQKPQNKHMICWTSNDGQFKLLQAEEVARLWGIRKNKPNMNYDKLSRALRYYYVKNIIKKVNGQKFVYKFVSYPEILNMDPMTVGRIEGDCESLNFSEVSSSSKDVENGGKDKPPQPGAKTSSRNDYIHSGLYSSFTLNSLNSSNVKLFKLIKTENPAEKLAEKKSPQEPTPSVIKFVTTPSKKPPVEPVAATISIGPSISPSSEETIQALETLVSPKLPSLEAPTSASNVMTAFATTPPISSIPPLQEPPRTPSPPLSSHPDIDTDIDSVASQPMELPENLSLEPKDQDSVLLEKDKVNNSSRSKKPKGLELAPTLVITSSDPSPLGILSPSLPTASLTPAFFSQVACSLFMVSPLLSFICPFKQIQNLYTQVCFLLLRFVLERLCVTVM
# Method in brief: as §1
# ETV2 = molecular target: T4, ETV2 (Homo sapiens, UniProt O00321 1-342); conditions: protein: recombinant; tags: N-terminal GST; dsDNA, one strand shown
# T4 sequence: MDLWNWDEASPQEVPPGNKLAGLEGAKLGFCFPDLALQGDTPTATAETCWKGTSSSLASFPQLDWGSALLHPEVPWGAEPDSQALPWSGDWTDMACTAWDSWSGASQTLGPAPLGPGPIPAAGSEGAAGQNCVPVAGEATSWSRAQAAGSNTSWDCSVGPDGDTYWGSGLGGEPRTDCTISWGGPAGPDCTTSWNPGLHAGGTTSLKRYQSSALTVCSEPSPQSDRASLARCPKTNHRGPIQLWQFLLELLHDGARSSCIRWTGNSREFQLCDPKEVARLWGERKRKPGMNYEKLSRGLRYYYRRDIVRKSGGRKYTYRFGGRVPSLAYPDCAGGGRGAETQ
# Method in brief: as §1
# ELF3 = molecular target: T5, ELF3 (Homo sapiens, UniProt P78545 1-371); conditions: protein: recombinant; tags: N-terminal GST; dsDNA, one strand shown
# T5 sequence: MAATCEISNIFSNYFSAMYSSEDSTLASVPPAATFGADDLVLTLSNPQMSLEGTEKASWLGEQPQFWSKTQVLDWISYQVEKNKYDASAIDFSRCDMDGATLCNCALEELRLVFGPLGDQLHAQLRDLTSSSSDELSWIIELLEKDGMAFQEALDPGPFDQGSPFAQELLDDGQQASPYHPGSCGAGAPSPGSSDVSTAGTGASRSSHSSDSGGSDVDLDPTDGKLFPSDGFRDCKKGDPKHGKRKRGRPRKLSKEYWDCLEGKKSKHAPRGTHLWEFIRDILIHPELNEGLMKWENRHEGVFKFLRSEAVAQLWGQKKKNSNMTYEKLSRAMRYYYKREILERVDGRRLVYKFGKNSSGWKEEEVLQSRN
# Method in brief: as §1
# CRX = CRX (Homo sapiens, UniProt O43186 1-299); conditions: protein: recombinant; tags: N-terminal GST; dsDNA, one strand shown
# Method in brief: as §1
# ETV1 = ETV1 (Homo sapiens, UniProt P50549 1-477); conditions: protein: recombinant; tags: N-terminal GST; dsDNA, one strand shown
# Method in brief: as §1
# ERF = molecular target: T6, ERF (Homo sapiens, UniProt P50548 1-548); conditions: protein: recombinant; tags: N-terminal GST; dsDNA, one strand shown
# T6 sequence: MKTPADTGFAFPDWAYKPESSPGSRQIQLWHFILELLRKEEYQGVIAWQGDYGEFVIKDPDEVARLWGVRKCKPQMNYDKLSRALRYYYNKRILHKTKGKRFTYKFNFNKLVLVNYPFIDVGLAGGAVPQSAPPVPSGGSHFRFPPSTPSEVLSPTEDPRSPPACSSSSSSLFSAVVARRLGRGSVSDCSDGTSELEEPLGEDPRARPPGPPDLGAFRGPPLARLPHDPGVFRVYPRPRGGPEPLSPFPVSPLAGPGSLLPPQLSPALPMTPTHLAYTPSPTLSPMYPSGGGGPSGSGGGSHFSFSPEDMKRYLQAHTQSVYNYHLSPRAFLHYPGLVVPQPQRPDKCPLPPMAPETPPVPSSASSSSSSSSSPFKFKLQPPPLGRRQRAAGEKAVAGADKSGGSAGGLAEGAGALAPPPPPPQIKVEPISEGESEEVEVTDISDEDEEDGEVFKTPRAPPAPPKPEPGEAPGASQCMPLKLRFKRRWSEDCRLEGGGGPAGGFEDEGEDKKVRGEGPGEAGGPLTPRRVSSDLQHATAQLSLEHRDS
# Method in brief: as §1
# ETV3L = molecular target: T7, ETV3L (Homo sapiens, UniProt Q6ZN32 1-361); conditions: protein: recombinant; tags: N-terminal GST; dsDNA, one strand shown
# T7 sequence: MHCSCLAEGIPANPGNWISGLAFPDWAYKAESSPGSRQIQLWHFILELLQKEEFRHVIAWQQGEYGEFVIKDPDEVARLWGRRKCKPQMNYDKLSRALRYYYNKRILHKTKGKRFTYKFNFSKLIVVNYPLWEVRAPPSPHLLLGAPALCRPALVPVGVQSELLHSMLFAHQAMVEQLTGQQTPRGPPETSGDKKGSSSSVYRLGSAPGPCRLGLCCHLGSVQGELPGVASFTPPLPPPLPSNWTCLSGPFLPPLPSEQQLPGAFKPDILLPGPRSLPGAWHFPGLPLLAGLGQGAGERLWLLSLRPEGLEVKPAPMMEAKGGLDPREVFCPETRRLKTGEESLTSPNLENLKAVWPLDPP
# Method in brief: as §1
# ETS2 = molecular target: T8, ETS2 (Homo sapiens, UniProt P15036 1-469); conditions: protein: recombinant; tags: N-terminal GST; dsDNA, one strand shown
# T8 sequence: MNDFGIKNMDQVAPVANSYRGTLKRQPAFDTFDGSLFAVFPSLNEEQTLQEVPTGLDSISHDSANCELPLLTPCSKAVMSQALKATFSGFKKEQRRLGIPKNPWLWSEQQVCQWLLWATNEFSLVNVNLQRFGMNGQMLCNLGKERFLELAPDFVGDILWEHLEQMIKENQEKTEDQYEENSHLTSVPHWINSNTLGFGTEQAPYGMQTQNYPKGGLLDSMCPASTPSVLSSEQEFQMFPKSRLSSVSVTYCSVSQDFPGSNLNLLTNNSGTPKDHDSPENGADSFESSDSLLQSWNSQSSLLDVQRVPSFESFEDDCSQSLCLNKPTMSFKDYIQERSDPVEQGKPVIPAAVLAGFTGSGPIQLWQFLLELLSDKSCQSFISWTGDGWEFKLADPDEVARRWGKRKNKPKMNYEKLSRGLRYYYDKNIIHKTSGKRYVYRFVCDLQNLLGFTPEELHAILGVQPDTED
# Method in brief: as §1
# SPDEF = molecular target: T9, SPDEF (Homo sapiens, UniProt O95238 1-335); conditions: protein: recombinant; tags: N-terminal GST; dsDNA, one strand shown
# T9 sequence: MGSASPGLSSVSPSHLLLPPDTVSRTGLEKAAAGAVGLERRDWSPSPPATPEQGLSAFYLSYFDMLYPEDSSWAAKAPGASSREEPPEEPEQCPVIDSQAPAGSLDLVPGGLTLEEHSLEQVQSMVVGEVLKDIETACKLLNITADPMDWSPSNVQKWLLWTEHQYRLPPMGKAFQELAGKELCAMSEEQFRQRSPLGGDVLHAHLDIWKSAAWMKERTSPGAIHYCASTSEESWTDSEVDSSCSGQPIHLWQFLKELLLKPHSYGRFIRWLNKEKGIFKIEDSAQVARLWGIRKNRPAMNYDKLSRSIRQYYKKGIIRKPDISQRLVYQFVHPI
# Method in brief: as §1
# ETV7 = molecular target: T10, ETV7 (Homo sapiens, UniProt Q9Y603 1-341); conditions: protein: recombinant; tags: N-terminal GST; dsDNA, one strand shown
# T10 sequence: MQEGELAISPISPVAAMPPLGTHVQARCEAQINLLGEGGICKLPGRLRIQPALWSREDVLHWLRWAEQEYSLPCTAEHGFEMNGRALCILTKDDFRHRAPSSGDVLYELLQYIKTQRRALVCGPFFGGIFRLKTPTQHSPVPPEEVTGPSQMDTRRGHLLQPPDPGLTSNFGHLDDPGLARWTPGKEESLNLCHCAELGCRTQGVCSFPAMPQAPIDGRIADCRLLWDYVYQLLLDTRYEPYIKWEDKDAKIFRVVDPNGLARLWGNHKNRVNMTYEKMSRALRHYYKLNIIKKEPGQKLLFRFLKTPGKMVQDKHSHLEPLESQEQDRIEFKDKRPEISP
# Method in brief: as §1
# ELF5 = molecular target: T11, ELF5 (Homo sapiens, UniProt Q9UKW6-2 1-255); conditions: protein: recombinant; tags: N-terminal GST; dsDNA, one strand shown
# T11 sequence: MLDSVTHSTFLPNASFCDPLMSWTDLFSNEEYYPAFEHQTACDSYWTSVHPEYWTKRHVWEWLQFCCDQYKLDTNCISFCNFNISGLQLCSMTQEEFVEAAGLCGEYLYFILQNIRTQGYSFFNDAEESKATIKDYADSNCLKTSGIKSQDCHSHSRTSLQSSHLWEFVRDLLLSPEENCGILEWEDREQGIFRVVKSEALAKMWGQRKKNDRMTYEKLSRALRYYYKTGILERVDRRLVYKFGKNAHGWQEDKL
# Method in brief: as §1
# ETV3 = molecular target: T12, ETV3 (Homo sapiens, UniProt P41162-2 1-143); conditions: protein: recombinant; tags: N-terminal GST; dsDNA, one strand shown
# T12 sequence: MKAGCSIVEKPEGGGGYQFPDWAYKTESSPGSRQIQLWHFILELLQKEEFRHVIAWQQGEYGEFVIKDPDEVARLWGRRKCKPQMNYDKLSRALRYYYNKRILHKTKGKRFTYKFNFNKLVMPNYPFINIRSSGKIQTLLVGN
# Method in brief: as §1
# ETV6 = ETV6 (Homo sapiens, UniProt P41212 1-452); conditions: protein: recombinant; tags: N-terminal GST; dsDNA, one strand shown
# Method in brief: as §1
# ETV1, sequence (P50549 whole entry): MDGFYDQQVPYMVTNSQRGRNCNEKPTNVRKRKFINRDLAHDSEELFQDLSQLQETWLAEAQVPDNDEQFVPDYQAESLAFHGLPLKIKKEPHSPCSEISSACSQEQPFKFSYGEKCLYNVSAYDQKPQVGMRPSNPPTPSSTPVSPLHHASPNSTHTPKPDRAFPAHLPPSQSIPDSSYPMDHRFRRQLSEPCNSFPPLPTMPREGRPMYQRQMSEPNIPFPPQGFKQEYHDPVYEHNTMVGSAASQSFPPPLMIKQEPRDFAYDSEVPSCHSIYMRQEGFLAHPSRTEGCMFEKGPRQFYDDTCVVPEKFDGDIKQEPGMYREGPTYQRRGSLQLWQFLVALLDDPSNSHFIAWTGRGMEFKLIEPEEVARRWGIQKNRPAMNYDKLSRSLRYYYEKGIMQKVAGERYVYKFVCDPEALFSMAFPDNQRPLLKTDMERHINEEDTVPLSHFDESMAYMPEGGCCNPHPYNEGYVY
# ETV6, sequence (P41212 whole entry): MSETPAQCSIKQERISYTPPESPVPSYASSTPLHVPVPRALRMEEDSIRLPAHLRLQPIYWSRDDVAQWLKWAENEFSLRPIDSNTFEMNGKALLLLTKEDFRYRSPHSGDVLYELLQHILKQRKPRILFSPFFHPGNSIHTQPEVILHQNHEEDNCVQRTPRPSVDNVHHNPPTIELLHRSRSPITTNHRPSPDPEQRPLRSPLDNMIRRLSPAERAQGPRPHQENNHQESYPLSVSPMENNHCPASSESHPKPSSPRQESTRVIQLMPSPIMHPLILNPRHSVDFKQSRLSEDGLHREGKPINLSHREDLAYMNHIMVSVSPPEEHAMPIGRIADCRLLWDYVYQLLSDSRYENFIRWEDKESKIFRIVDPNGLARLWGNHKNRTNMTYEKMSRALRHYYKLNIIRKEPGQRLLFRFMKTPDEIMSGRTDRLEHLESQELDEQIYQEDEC
# HSF1, sequence (Q00613 whole entry): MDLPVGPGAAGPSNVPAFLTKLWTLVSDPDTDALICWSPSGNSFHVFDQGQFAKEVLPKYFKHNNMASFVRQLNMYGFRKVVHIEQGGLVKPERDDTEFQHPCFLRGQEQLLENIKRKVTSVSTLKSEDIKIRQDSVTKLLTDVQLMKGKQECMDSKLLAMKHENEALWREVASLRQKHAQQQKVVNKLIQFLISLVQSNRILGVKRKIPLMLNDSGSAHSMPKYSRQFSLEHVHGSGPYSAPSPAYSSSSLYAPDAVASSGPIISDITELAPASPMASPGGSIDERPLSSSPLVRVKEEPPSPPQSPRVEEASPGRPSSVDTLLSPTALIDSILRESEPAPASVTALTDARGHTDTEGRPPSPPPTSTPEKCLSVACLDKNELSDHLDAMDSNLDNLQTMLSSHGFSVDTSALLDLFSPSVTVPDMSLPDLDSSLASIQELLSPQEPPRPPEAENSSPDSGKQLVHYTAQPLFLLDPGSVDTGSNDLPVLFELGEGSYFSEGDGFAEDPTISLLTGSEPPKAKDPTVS
# ETV5, sequence (P41161 whole entry): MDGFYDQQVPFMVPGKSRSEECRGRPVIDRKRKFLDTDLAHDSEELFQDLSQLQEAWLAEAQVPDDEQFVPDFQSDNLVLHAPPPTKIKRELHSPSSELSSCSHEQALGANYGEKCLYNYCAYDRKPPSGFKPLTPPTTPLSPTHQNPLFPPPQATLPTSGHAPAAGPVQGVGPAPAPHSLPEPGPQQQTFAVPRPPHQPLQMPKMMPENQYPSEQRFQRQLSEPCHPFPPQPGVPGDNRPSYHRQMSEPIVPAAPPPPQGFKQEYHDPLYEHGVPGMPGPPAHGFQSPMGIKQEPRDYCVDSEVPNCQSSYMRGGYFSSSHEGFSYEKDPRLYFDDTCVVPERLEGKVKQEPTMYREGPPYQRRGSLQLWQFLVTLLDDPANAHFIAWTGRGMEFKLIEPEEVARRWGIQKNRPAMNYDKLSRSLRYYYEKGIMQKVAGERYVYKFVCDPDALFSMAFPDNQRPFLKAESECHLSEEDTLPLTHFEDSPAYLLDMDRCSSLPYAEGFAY
# CRX, sequence (O43186 whole entry): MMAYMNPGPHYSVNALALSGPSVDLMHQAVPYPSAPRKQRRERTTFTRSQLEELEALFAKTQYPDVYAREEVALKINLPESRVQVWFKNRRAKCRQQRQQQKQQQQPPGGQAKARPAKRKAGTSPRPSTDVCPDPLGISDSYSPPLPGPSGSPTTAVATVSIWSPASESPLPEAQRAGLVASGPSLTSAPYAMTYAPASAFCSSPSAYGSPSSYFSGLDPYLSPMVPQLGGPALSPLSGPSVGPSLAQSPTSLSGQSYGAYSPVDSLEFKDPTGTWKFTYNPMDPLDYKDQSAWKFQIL
# ELF4, sequence (Q99607 whole entry): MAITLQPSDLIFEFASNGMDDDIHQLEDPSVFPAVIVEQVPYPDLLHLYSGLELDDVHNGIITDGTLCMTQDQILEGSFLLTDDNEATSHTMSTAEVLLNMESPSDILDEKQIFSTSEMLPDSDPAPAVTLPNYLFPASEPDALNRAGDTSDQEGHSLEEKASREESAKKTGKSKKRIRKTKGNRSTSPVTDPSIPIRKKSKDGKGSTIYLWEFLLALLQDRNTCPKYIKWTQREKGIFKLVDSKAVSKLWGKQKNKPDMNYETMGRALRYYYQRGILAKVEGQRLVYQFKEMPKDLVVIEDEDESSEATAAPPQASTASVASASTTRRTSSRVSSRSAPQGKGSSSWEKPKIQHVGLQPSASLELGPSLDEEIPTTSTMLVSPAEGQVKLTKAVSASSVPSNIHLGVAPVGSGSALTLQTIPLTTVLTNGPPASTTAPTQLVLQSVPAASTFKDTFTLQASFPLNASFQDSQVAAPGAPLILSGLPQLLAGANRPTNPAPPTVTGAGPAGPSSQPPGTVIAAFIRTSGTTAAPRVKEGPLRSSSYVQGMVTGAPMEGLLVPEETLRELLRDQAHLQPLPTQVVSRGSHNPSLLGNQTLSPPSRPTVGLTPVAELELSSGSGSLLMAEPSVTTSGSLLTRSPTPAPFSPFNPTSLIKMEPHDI
sequence,measurement,setting,value
TCCCGT,binding signal,FEV,"1.3 fold enrichment (6-mer frequency, TF over GST control)"
same,binding signal,ETV5,"1.38 fold enrichment (6-mer frequency, TF over GST control)"
same,binding signal,HSF1,"1.35 fold enrichment (6-mer frequency, TF over GST control)"
same,binding signal,SPIC,"1.28 fold enrichment (6-mer frequency, TF over GST control)"
same,binding signal,ELF4,"1.23 fold enrichment (6-mer frequency, TF over GST control)"
same,binding signal,ELK4,"1.41 fold enrichment (6-mer frequency, TF over GST control)"
same,binding signal,ETV2,"1.29 fold enrichment (6-mer frequency, TF over GST control)"
same,binding signal,ELF3,"1.37 fold enrichment (6-mer frequency, TF over GST control)"
same,binding signal,CRX,"1.18 fold enrichment (6-mer frequency, TF over GST control)"
same,binding signal,ETV1,"1.3 fold enrichment (6-mer frequency, TF over GST control)"
same,binding signal,ERF,"1.4 fold enrichment (6-mer frequency, TF over GST control)"
same,binding signal,ETV3L,"1.29 fold enrichment (6-mer frequency, TF over GST control)"
same,binding signal,ETS2,"1.34 fold enrichment (6-mer frequency, TF over GST control)"
same,binding signal,SPDEF,"1.44 fold enrichment (6-mer frequency, TF over GST control)"
same,binding signal,ETV7,"1.32 fold enrichment (6-mer frequency, TF over GST control)"
same,binding signal,ELF5,"1.6 fold enrichment (6-mer frequency, TF over GST control)"
same,binding signal,ETV3,"1.27 fold enrichment (6-mer frequency, TF over GST control)"
same,binding signal,ETV6,"1.3 fold enrichment (6-mer frequency, TF over GST control)"
